{"source": "PubChem BioAssay (NCI)", "note": "The panel holds about 83,000 compounds, 20% with a hit somewhere; the sample as a whole holds those more often.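 A percent growth of 40 corresponds to 60% growth inhibition; 0 means no net growth; -100 means all cells died. Active threshold: below 10.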 A number with no mark means an inactive call. Active and inactive are the calls of the source."}
{"test_system": "HL-60(TB) leukemia", "experiment": "NCI-60 one-dose screen, 48 h (100 = growth as untreated, 0 = no growth, -100 = all killed)", "conditions": "10 µM unless noted"}
{"smiles": "[O-]/[N+](=C\\C=C\\c1ccccc1)c1ccccc1", "growth": "82.3%"}
{"smiles": "CO[C@@H]1[C@H](N(C)C(=O)c2ccccc2)C[C@@H]2O[C@]1(C)n1c3ccccc3c3c4c(c5c6ccccc6n2c5c31)C(=O)NC4=O", "growth": "78.9%"}
{"smiles": "COc1ccc2c(c1)C(c1c[nH]c3ccccc13)(c1c[nH]c3ccccc13)CCO2", "growth": "41.2%"}
{"smiles": "O=C(Nc1c(Cl)cccc1Cl)Oc1cccc2cccnc12", "growth": "-5.41% [100 µM] (active)"}
{"smiles": "COc1ccc(OC)c(Nc2nnc(-c3ccc(O)c(OC)c3)o2)c1", "growth": "87.3%"}
{"smiles": "C[C@]12CC[C@@H]3c4cc(OC(F)F)c(O)cc4CC[C@H]3[C@@H]1CC[C@@H]2OS(N)(=O)=O", "growth": "7.66% (active)"}
{"smiles": "N#Cc1c(Nc2ccccc2)nc2n(c1=O)-c1ccccc1Sc1ccccc1-2", "growth": "79.6%"}
{"smiles": "O=C(c1nc2ccccc2[nH]1)C1C(c2cccc([N+](=O)[O-])c2)C2CC3CCCCC3N2[C@@]12C(=O)Nc1cc(Cl)ccc12", "note": "(stereo not given in full)", "growth": "4.05% (active)"}
{"smiles": "C=CCNC(=S)NN", "growth": "119%"}
{"smiles": "NC(=S)Nc1cccc(O)c1", "growth": "98.6%"}
{"smiles": "Cc1nc2c(c(=O)[nH]1)C(c1ccccc1)c1ccc3ccccc3c1O2", "note": "(stereo not given)", "growth": "-2.8% (active)"}
{"smiles": "CCOC(=O)N/N=C\\C(C)=N\\NC(=O)OCC", "growth": "92.9%"}
{"smiles": "COc1ccc2c(c1)c(-c1noc(-c3cn(C)c4ncc(F)cc34)n1)cn2C", "growth": "84.6%"}
{"smiles": "CN(C)CCCn1c2c(c3ccc(N4CCNCC4)cc3c1=O)C(=O)c1ccccc1-2", "growth": "8.73% (active)"}
{"smiles": "Cn1cc(-c2csc(-c3cccc(F)c3)n2)c2cccnc21", "growth": "2.72% [100 µM] (active)"}
{"smiles": "COC(=O)/C(Br)=C/c1c[nH]c2ccc(Br)cc12", "growth": "67.9%"}
{"smiles": "N#Cc1c(N2CCOCC2)nc(=S)[nH]c1-c1ccco1", "growth": "70.7%"}
{"smiles": "CSc1ncccc1C(=O)OCC(=O)Nc1oc(C)c2c(C)n[nH]c(=O)c12", "growth": "98.2%"}
{"smiles": "Cc1ccc(N=c2nc3sc4c(C)ccc(C)c4n3c(N)c2C#N)cc1", "growth": "108%"}
{"smiles": "O=[N+]([O-])c1ccc(Oc2cc(Cl)c(Cl)cc2Cl)c(C(F)(F)F)c1", "growth": "104%"}
{"smiles": "COc1cc2oc(-c3ccc(NC(=O)c4ccccc4)cc3)cc(=O)c2c(OC)c1OC", "growth": "100%"}
{"smiles": "COc1ccc(NC(=O)/N=c2\\oc3c(OC)cccc3cc2-c2cc3ccccc3[nH]2)cc1", "growth": "142%"}
{"smiles": "O=c1oc2ccc(I)cc2c(=O)n1-c1ccc(F)cc1F", "growth": "-4.05% (active)"}
{"smiles": "Cc1cc(C)c2c(N)c3cccc(C)c3nc2n1", "growth": "-19.1% (active)"}
{"smiles": "COc1ccc(S(=O)(=O)N(C)c2oc(-c3ccc(Cl)cc3)nc2C#N)cc1", "growth": "63.9%"}
{"smiles": "Cc1nc(Nc2ccc(N)cc2)c2ccccc2n1", "growth": "62%"}
{"smiles": "O=C(CN1CCN(c2cc3c(cc2F)c(=O)c(C(=O)O)cn3C2CC2)CC1)N/N=C/c1ccncc1", "growth": "98%"}
{"smiles": "CN(C)c1ccc([C@@H](C(=O)Nc2cccc([N+](=O)[O-])c2)N(C(=O)c2cc3ccccc3[nH]2)c2cccc([N+](=O)[O-])c2)cc1", "growth": "97.8%"}
{"smiles": "COc1ccc(-n2c(SCc3cc(OC)c(OC)c(OC)c3)nc3ccc(C)cc3c2=O)cc1", "growth": "31.1%"}
{"smiles": "O=C1C=C(O)C(=O)C=C1O", "growth": "91.2%"}
{"smiles": "N=c1n(Cc2ccccc2)c(N)cc(=O)n1Cc1ccccc1", "growth": "11.3%"}
{"smiles": "CCc1c(Nc2ccccc2C)nc(N)[nH]c1=O", "growth": "88.9%"}
{"smiles": "CC(C)(C)CC(C)(C)c1ccc(O)c(Cc2ccc(Cl)cc2Cl)c1", "growth": "-61.6% (active)"}
{"smiles": "COc1ccc(CCN2C(=O)CCSC2=S)cc1OC", "growth": "98.1%"}
{"smiles": "N#C/C(=C\\c1c(-c2ccccc2)[nH]c2ccccc12)S(=O)(=O)c1ccccc1", "growth": "-4.39% (active)"}
{"smiles": "CC/C(=C(/c1ccc(Cl)cc1)c1ccc(OCCCN(C)C)cc1)c1ccc(OC)cc1", "growth": "46.2%"}
{"smiles": "Cn1cc(-c2nc(-c3c[nH]c4ccncc34)cs2)c2cc(F)ccc21", "growth": "-55.3% (active)"}
{"smiles": "Nc1ccc2c(c1)Cc1cc(N)c(N)cc1-2", "growth": "78.1%"}
{"smiles": "Cc1cc(N/C=c2\\sc3ncnn3c2=O)no1", "growth": "111%"}
{"smiles": "CN1CCN(c2cc(F)c(NC3=C(Cl)C(=O)c4ncccc4C3=O)c(F)c2)CC1", "growth": "-26.4% (active)"}
